From ChEMBL document CHEMBL2218924, “A broad activity screen in support of a chemogenomic map for kinase signalling research and drug discovery” (Biochem J, 2013)

Tests used:
[1] = target: T1, Serine/threonine-protein kinase BRSK1 (Homo sapiens) (UniProt Q8TDC3); conditions: at 1 µM
T1 sequence (whole entry): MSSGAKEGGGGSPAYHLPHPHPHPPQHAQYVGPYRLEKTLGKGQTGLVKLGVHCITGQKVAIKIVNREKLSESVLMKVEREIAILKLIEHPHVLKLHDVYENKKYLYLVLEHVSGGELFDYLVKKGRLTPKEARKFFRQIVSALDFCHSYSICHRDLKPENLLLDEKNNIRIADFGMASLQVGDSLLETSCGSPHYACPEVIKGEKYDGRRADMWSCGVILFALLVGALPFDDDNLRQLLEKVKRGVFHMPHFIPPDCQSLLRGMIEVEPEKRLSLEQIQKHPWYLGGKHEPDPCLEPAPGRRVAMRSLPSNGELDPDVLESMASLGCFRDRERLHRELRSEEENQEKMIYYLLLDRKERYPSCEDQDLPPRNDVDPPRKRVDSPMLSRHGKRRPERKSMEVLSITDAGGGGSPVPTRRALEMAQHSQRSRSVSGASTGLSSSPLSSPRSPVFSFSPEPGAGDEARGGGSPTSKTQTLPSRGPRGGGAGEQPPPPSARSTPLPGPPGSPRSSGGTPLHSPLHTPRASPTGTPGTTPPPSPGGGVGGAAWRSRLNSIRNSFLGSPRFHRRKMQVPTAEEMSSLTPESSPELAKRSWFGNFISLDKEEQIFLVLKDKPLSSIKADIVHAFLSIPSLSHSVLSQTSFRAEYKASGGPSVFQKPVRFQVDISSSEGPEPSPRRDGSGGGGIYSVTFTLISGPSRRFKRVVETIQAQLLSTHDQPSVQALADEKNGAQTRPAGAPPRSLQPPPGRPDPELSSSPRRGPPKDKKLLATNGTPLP

[2] = target: T1, Serine/threonine-protein kinase BRSK1 (Homo sapiens); conditions: at 10 µM
[3] = target: T2, Serine/threonine-protein kinase BRSK2 (Homo sapiens) (UniProt Q8IWQ3); conditions: at 1 µM
T2 sequence (whole entry): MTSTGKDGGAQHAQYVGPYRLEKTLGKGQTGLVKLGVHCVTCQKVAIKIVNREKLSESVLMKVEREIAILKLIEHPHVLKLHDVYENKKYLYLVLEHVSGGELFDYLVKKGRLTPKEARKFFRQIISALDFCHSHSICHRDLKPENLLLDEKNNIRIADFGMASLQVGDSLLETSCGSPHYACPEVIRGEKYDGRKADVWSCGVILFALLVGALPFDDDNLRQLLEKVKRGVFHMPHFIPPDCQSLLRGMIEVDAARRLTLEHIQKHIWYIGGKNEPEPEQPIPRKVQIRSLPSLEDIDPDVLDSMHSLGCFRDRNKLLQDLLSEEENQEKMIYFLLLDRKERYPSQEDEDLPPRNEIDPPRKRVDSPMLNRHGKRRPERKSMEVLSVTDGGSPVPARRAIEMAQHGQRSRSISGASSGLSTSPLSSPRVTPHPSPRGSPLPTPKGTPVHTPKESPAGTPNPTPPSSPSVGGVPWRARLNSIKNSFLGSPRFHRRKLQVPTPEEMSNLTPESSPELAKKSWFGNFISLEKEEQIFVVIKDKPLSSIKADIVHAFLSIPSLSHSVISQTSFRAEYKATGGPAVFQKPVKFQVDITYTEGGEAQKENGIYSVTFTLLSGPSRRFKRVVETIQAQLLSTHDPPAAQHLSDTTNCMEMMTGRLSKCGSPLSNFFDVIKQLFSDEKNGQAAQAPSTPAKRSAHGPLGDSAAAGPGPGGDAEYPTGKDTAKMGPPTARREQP

[4] = target: T2, Serine/threonine-protein kinase BRSK2 (Homo sapiens); conditions: at 10 µM
[5] = target: T3, Cyclin-dependent kinase 1/cyclin B1 (Homo sapiens) (UniProt P06493+P14635); conditions: at 1 µM
T3 sequence (P06493 whole entry, looked up): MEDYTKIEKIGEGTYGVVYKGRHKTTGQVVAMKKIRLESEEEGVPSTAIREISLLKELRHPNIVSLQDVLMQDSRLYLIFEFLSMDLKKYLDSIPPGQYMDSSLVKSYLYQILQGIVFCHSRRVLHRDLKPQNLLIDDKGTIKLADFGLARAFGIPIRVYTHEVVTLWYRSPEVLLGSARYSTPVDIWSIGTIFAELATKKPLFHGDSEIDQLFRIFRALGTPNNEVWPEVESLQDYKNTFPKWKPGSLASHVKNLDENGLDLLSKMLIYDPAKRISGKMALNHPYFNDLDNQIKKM
T3 sequence (P14635 whole entry, looked up): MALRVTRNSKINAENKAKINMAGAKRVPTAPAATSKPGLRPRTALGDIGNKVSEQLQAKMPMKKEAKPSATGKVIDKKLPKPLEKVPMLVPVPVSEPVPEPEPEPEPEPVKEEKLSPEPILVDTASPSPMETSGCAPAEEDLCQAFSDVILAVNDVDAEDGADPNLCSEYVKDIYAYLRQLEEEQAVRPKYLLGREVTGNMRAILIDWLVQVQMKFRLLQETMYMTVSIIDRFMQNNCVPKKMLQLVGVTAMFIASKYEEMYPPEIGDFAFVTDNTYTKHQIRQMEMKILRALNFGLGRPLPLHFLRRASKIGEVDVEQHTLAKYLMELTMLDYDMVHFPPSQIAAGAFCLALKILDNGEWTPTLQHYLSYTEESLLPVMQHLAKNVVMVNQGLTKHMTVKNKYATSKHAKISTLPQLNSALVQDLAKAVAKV

[6] = target: T3, Cyclin-dependent kinase 1/cyclin B1 (Homo sapiens); conditions: at 10 µM
[7] = target: T4, Cyclin-dependent kinase 2/cyclin A (Homo sapiens) (UniProt P24941+P20248+P78396); conditions: at 1 µM
[8] = target: T4, Cyclin-dependent kinase 2/cyclin A (Homo sapiens); conditions: at 10 µM
[9] = target: T5, Cyclin-dependent kinase 2/cyclin E (Homo sapiens) (UniProt P24864+P24941+O96020); conditions: at 1 µM
[10] = target: T5, Cyclin-dependent kinase 2/cyclin E (Homo sapiens); conditions: at 10 µM
[11] = target: T6, CDK3/cyclin E (Homo sapiens) (UniProt P24864+O96020+Q00526); conditions: at 1 µM
T6 sequence (O96020 whole entry, looked up): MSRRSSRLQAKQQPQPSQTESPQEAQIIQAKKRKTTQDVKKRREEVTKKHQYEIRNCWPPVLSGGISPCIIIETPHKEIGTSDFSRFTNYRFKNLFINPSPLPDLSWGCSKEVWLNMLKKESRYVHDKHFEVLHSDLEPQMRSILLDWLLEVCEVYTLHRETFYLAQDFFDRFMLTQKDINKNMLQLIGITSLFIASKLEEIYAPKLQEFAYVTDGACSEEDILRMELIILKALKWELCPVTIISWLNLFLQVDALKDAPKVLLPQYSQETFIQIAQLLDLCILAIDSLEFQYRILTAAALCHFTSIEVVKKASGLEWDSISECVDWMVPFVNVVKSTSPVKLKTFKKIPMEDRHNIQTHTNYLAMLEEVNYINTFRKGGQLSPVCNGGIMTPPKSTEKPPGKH
T6 sequence (P24864 whole entry, looked up): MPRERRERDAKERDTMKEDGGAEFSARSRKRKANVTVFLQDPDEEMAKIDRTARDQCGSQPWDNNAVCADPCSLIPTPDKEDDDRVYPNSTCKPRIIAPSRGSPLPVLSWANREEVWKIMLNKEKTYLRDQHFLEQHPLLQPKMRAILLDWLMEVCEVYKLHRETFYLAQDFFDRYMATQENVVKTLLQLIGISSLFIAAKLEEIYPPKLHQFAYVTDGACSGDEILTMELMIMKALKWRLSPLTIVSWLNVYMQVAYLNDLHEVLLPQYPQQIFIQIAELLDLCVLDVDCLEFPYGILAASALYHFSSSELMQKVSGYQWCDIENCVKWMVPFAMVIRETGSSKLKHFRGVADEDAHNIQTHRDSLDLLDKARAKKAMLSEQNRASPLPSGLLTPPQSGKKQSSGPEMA
T6 sequence (Q00526 whole entry, looked up): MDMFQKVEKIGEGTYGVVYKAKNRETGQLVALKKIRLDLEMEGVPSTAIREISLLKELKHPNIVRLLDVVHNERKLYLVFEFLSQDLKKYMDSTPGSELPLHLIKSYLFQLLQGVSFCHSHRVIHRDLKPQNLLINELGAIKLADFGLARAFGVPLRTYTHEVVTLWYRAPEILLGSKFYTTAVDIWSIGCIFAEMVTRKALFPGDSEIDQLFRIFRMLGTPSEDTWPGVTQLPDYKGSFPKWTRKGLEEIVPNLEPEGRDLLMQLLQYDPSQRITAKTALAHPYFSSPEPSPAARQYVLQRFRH

[12] = target: T6, CDK3/cyclin E (Homo sapiens); conditions: at 10 µM
[13] = target: T7, Cyclin-dependent kinase 5/CDK5 activator 1 (Homo sapiens) (UniProt Q00535+Q15078); conditions: at 1 µM
Target sequence in this assay (Q00535 whole entry): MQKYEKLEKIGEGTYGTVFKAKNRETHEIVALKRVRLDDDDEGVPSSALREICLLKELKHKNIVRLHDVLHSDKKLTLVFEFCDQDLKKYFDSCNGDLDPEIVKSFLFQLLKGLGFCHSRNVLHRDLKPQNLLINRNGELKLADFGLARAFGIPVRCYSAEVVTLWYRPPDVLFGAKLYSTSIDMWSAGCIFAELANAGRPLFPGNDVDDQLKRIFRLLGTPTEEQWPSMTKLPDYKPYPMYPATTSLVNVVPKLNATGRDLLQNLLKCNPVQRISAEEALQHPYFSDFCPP
Target sequence in this assay (Q15078 99-307 partner limits assumed): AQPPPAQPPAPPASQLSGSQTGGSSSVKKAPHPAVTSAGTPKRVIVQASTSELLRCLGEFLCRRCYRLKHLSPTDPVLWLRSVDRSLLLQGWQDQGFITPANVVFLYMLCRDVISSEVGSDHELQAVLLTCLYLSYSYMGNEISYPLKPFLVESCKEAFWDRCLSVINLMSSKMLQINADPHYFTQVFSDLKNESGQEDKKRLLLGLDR

[14] = target: T7, Cyclin-dependent kinase 5/CDK5 activator 1 (Homo sapiens); conditions: at 10 µM
[15] = target: T7, Cyclin-dependent kinase 5/CDK5 activator 1 (Homo sapiens); conditions: at 1 µM; remark: listed apart in the source
[16] = target: T7, Cyclin-dependent kinase 5/CDK5 activator 1 (Homo sapiens); conditions: at 10 µM; remark: listed apart in the source
Target sequence in this assay (Q00535 whole entry): as the sequence (Q00535 whole entry) above
Target sequence in this assay (Q15078 99-307 partner limits assumed): as the sequence (Q15078 99-307 partner limits assumed) above

[17] = target: T8, CDK6/cyclin D3 (Homo sapiens) (UniProt P30281+Q00534); conditions: at 1 µM
[18] = target: T8, CDK6/cyclin D3 (Homo sapiens); conditions: at 10 µM
[19] = target: T9, Cyclin-dependent kinase 7/ cyclin H (Homo sapiens) (UniProt P51946+P50613); conditions: at 1 µM
[20] = target: T9, Cyclin-dependent kinase 7/ cyclin H (Homo sapiens); conditions: at 10 µM

O=C1NC(=O)/C(=C/c2ccc3c(c2)OC(F)(F)O3)S1
residual activity [1]: 86%
residual activity [2]: 71%
residual activity [3]: 76%
residual activity [4]: 62%
residual activity [5]: 101%
residual activity [6]: 104%
residual activity [7]: 140%
residual activity [8]: 96%
residual activity [9]: 102%
residual activity [10]: 113%
residual activity [11]: 104%
residual activity [12]: 89%
residual activity [13]: 102%
residual activity [14]: 91%
residual activity [15]: 101%
residual activity [16]: 94%
residual activity [17]: 98%
residual activity [18]: 90%
residual activity [19]: 88%
residual activity [20]: 86%

Nc1cccc(-c2cc3c(Oc4cccc(O)c4)ncnc3[nH]2)c1
residual activity [1]: 45%
residual activity [2]: 8%
residual activity [3]: 75%
residual activity [4]: 20%
residual activity [5]: 81%
residual activity [6]: 33%
residual activity [7]: 74%
residual activity [8]: 27%
residual activity [9]: 91%
residual activity [10]: 41%
residual activity [11]: 82%
residual activity [12]: 34%
residual activity [13]: 53%
residual activity [14]: 12%
residual activity [15]: 72%
residual activity [16]: 14%
residual activity [17]: 101%
residual activity [18]: 64%
residual activity [19]: 101%
residual activity [20]: 67%

CC(C)n1cnc2/c(=N/c3cccc(Cl)c3)nc(NCCO)[nH]c21
residual activity [1]: 89%
residual activity [2]: 89%
residual activity [3]: 118%
residual activity [4]: 104%
residual activity [5]: 58%
residual activity [6]: 13%
residual activity [7]: 24%
residual activity [8]: 5%
residual activity [9]: 25%
residual activity [10]: 2%
residual activity [11]: 44%
residual activity [12]: 8%
residual activity [13]: 3%
residual activity [14]: 0%
residual activity [15]: 8%
residual activity [16]: 1%
residual activity [17]: 92%
residual activity [18]: 58%
residual activity [19]: 45%
residual activity [20]: 7%

CC(C)n1cnc2c(NCc3ccccc3)nc(NCCCO)nc21
residual activity [1]: 105%
residual activity [2]: 100%
residual activity [3]: 110%
residual activity [4]: 99%
residual activity [5]: 90%
residual activity [6]: 55%
residual activity [7]: 58%
residual activity [8]: 11%
residual activity [9]: 39%
residual activity [10]: 8%
residual activity [11]: 71%
residual activity [12]: 23%
residual activity [13]: 40%
residual activity [14]: 8%
residual activity [15]: 53%
residual activity [16]: 8%
residual activity [17]: 94%
residual activity [18]: 86%
residual activity [19]: 62%
residual activity [20]: 12%

COc1ccc(S(=O)(=O)N(CCO)c2ccccc2CN(C)C/C=C/c2ccc(Cl)cc2)cc1
residual activity [1]: 81%
residual activity [2]: 63%
residual activity [3]: 114%
residual activity [4]: 88%
residual activity [5]: 117%
residual activity [6]: 90%
residual activity [7]: 76%
residual activity [8]: 64%
residual activity [9]: 106%
residual activity [10]: 95%
residual activity [11]: 92%
residual activity [12]: 80%
residual activity [13]: 91%
residual activity [14]: 84%
residual activity [15]: 90%
residual activity [16]: 97%
residual activity [17]: 97%
residual activity [18]: 86%
residual activity [19]: 102%
residual activity [20]: 88%

COc1ccc(CNc2nc(N(CCO)CCO)nc3c2ncn3C(C)C)cc1
residual activity [1]: 91%
residual activity [2]: 92%
residual activity [3]: 114%
residual activity [4]: 99%
residual activity [5]: 81%
residual activity [6]: 26%
residual activity [7]: 24%
residual activity [8]: 3%
residual activity [9]: 18%
residual activity [10]: 0%
residual activity [11]: 52%
residual activity [12]: 9%
residual activity [13]: 11%
residual activity [14]: 2%
residual activity [15]: 18%
residual activity [16]: 2%
residual activity [17]: 91%
residual activity [18]: 77%
residual activity [19]: 94%
residual activity [20]: 36%

CCN(CC)CCCCN1c2ccccc2Oc2ccc(Cl)cc21
residual activity [1]: 88%
residual activity [2]: 105%
residual activity [3]: 131%
residual activity [4]: 126%
residual activity [5]: 119%
residual activity [6]: 96%
residual activity [7]: 132%
residual activity [8]: 102%
residual activity [9]: 116%
residual activity [10]: 106%
residual activity [11]: 117%
residual activity [12]: 94%
residual activity [13]: 99%
residual activity [14]: 102%
residual activity [15]: 100%
residual activity [16]: 105%
residual activity [17]: 108%
residual activity [18]: 103%
residual activity [19]: 89%
residual activity [20]: 105%
